Test results published in PubChem BioAssay (EPA / NIEHS).
The source made the active and inactive calls. Rule for the calls: active = hit-call score of the fitted dose curve at least 0.9, where 1 is the maximum; inactive = score below 0.9.

Assay: ATG_TAL_CIS: Attagene CIS-FACTORIAL HepG2 Assay for human TAL Basal Promoter (AID 2282966);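 note: background control endpoint measuring basal TAL promoter reporter mRNA not a specific factor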
Details: HepG2 Attagene cis-factorial TAL promoter reporter; actives raise or lower the signal
In short: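 Human hepatoma HepG2 cells, transfected with promoter-regulated reporter units, were treated 24 h. Reporter transcript levels, measured through RT-PCR and capillary electrophoresis, were fitted for gain or loss relative to DMSO.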

| Structure (SMILES) | outcome | AC50 |
| --- | --- | --- |
| OCCOc1cccc(OCCO)c1 | inactive |  |
| O=C1OC2(c3cc(Br)c(O)c(Br)c3Oc3c2cc(Br)c(O)c3Br)c2c(Cl)c(Cl)c(Cl)c(Cl)c21 |  | 26.1 µM (active) |
| CCCCc1ccc(N)cc1 | inactive |  |
| O=C1c2ccccc2C(=O)N1SC1CCCCC1 |  | 60.1 µM (active) |
| CC(C)c1ccc(C(C)C)cc1 | inactive |  |
| NCCNCCN | inactive |  |
| Nc1ccc(F)c([N+](=O)[O-])c1 | inactive |  |
| Nc1cccc(S(=O)(=O)c2cccc(N)c2)c1 | inactive |  |
| C=C(C)C(=O)Nc1ccc(Cl)c(Cl)c1 | inactive |  |
| COc1ccc(OC)c(OC)c1 | inactive |  |
| Clc1sc(Cl)c(Cl)c1Cl | inactive |  |
| COC(=O)OC | inactive |  |
| NNc1nc(-c2ccc(N)cc2)cs1 | inactive |  |
| Cc1ccccc1C=O | inactive |  |
| CC(C)(C)c1n[nH]c(=S)n(N)c1=O | inactive |  |
| O=P(c1ccccc1)(c1ccccc1)c1ccccc1 | inactive |  |
| CCCC(=O)OCCC(C)CCC=C(C)C (centres undefined) | inactive |  |
| CC(C)(C)NC(N)=O | inactive |  |
| O=C(O)COCCN1CCN(C(c2ccccc2)c2ccc(Cl)cc2)CC1 (centres undefined) | inactive |  |

| Structure (SMILES) | outcome | AC50 |
| --- | --- | --- |
| CCC(O)CO (centres undefined) | inactive |  |
| CCc1c(C)cc(N)c(CC)c1N | inactive |  |
| CN(C)CCCN | inactive |  |
| O=C(O)c1cccc(C(F)(F)F)c1 | inactive |  |
| Cc1ccc(Nc2ccc(O)c3c2C(=O)c2ccccc2C3=O)cc1 | inactive |  |
| Cc1ccc(C=O)s1 | inactive |  |
| C=CC(C)(CCC=C(C)C)OC=O (centres undefined) | inactive |  |
| CC(=O)OCCC(C)CC(C)(C)C (centres undefined) | inactive |  |
| CCCCCCCCCOC(C)=O | inactive |  |
| CC1=CCC2C(C1)C2(C)C (centres undefined) | inactive |  |
| Cc1ccc2sc3cccc(C)c3c2c1 | inactive |  |
| CCCCCC(=O)OCCc1ccccc1 | inactive |  |
| O=Nc1ccc(Nc2ccccc2)cc1 | inactive |  |
| CC(C)c1cccc(O)c1 | inactive |  |
| NC(=O)c1ccccc1Cl | inactive |  |
| COC(=O)c1ccc(C)cc1 | inactive |  |
| CNC[C@H](O)c1cccc(O)c1 | inactive |  |
| CCOC(=S)SSC(=S)OCC | inactive |  |
| COC(=O)Cc1cccc2ccccc12 | inactive |  |

Assay: ATG_TGFb_CIS: Attagene CIS-FACTORIAL HepG2 Assay for human Transforming Growth Factor (TGF) (AID 2282967)
Details: HepG2 Attagene CIS TGFb reporter, mRNA transcription; actives raise or lower the signal
In short: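 HepG2 cells transiently transfected with cis-promoter-driven multiplexed reporter units; 24 h compound exposure. Reporter mRNA measured by RT-PCR, 6-FAM labeling, HpaI digestion and capillary electrophoresis; bidirectional fit versus DMSO baseline.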

| Structure (SMILES) | outcome | AC50 |
| --- | --- | --- |
| OCCOc1cccc(OCCO)c1 | inactive |  |
| O=C1OC2(c3cc(Br)c(O)c(Br)c3Oc3c2cc(Br)c(O)c3Br)c2c(Cl)c(Cl)c(Cl)c(Cl)c21 |  | 58.4 µM (active) |
| CCCCc1ccc(N)cc1 | inactive |  |
| O=C1c2ccccc2C(=O)N1SC1CCCCC1 |  | 144 µM (active) |
| CC(C)c1ccc(C(C)C)cc1 |  | 171 µM (active) |
| NCCNCCN | inactive |  |
| Nc1ccc(F)c([N+](=O)[O-])c1 | inactive |  |
| Nc1cccc(S(=O)(=O)c2cccc(N)c2)c1 | inactive |  |
| C=C(C)C(=O)Nc1ccc(Cl)c(Cl)c1 | inactive |  |
| COc1ccc(OC)c(OC)c1 | inactive |  |
| Clc1sc(Cl)c(Cl)c1Cl | inactive |  |
| COC(=O)OC | inactive |  |
| NNc1nc(-c2ccc(N)cc2)cs1 | inactive |  |
| Cc1ccccc1C=O | inactive |  |
| CC(C)(C)c1n[nH]c(=S)n(N)c1=O | inactive |  |
| O=P(c1ccccc1)(c1ccccc1)c1ccccc1 | inactive |  |
| CCCC(=O)OCCC(C)CCC=C(C)C (centres undefined) | inactive |  |
| CC(C)(C)NC(N)=O | inactive |  |
| O=C(O)COCCN1CCN(C(c2ccccc2)c2ccc(Cl)cc2)CC1 (centres undefined) | inactive |  |

| Structure (SMILES) | outcome | AC50 |
| --- | --- | --- |
| CCC(O)CO (centres undefined) | inactive |  |
| CCc1c(C)cc(N)c(CC)c1N | inactive |  |
| CN(C)CCCN | inactive |  |
| O=C(O)c1cccc(C(F)(F)F)c1 | inactive |  |
| Cc1ccc(Nc2ccc(O)c3c2C(=O)c2ccccc2C3=O)cc1 | inactive |  |
| Cc1ccc(C=O)s1 | inactive |  |
| C=CC(C)(CCC=C(C)C)OC=O (centres undefined) | inactive |  |
| CC(=O)OCCC(C)CC(C)(C)C (centres undefined) | inactive |  |
| CCCCCCCCCOC(C)=O | inactive |  |
| CC1=CCC2C(C1)C2(C)C (centres undefined) | inactive |  |
| Cc1ccc2sc3cccc(C)c3c2c1 | inactive |  |
| CCCCCC(=O)OCCc1ccccc1 | inactive |  |
| O=Nc1ccc(Nc2ccccc2)cc1 | inactive |  |
| CC(C)c1cccc(O)c1 | inactive |  |
| NC(=O)c1ccccc1Cl | inactive |  |
| COC(=O)c1ccc(C)cc1 | inactive |  |
| CNC[C@H](O)c1cccc(O)c1 | inactive |  |
| CCOC(=S)SSC(=S)OCC | inactive |  |
| COC(=O)Cc1cccc2ccccc12 | inactive |  |

Assay: ATG_VDRE_CIS: Attagene CIS-FACTORIAL HepG2 Assay for human Vitamin D Receptor Element (VDRE) (AID 2282968)
Details: HepG2 VDRE cis-reporter transcription, actives raise or lower the signal
In short: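 Measures endogenous factor activity through cis-element-driven reporter transcripts in transiently transfected HepG2. Cells are treated 24 h; reporter mRNA is quantified by RT-PCR and capillary electrophoresis; fitting is bidirectional.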

| Structure (SMILES) | outcome | AC50 |
| --- | --- | --- |
| OCCOc1cccc(OCCO)c1 | inactive |  |
| O=C1OC2(c3cc(Br)c(O)c(Br)c3Oc3c2cc(Br)c(O)c3Br)c2c(Cl)c(Cl)c(Cl)c(Cl)c21 |  | 16.4 µM (active) |
| CCCCc1ccc(N)cc1 | inactive |  |
| O=C1c2ccccc2C(=O)N1SC1CCCCC1 | inactive |  |
| CC(C)c1ccc(C(C)C)cc1 | inactive |  |
| NCCNCCN | inactive |  |
| Nc1ccc(F)c([N+](=O)[O-])c1 | inactive |  |
| Nc1cccc(S(=O)(=O)c2cccc(N)c2)c1 | inactive |  |
| C=C(C)C(=O)Nc1ccc(Cl)c(Cl)c1 |  | 20.6 µM (active) |
| COc1ccc(OC)c(OC)c1 | inactive |  |
| Clc1sc(Cl)c(Cl)c1Cl | inactive |  |
| COC(=O)OC | inactive |  |
| NNc1nc(-c2ccc(N)cc2)cs1 | inactive |  |
| Cc1ccccc1C=O | inactive |  |
| CC(C)(C)c1n[nH]c(=S)n(N)c1=O | inactive |  |
| O=P(c1ccccc1)(c1ccccc1)c1ccccc1 |  | 13.1 µM (active) |
| CCCC(=O)OCCC(C)CCC=C(C)C (centres undefined) | inactive |  |
| CC(C)(C)NC(N)=O | inactive |  |
| O=C(O)COCCN1CCN(C(c2ccccc2)c2ccc(Cl)cc2)CC1 (centres undefined) | inactive |  |

| Structure (SMILES) | outcome | AC50 |
| --- | --- | --- |
| CCC(O)CO (centres undefined) | inactive |  |
| CCc1c(C)cc(N)c(CC)c1N | inactive |  |
| CN(C)CCCN | inactive |  |
| O=C(O)c1cccc(C(F)(F)F)c1 | inactive |  |
| Cc1ccc(Nc2ccc(O)c3c2C(=O)c2ccccc2C3=O)cc1 | inactive |  |
| Cc1ccc(C=O)s1 | inactive |  |
| C=CC(C)(CCC=C(C)C)OC=O (centres undefined) | inactive |  |
| CC(=O)OCCC(C)CC(C)(C)C (centres undefined) | inactive |  |
| CCCCCCCCCOC(C)=O | inactive |  |
| CC1=CCC2C(C1)C2(C)C (centres undefined) | inactive |  |
| Cc1ccc2sc3cccc(C)c3c2c1 | inactive |  |
| CCCCCC(=O)OCCc1ccccc1 | inactive |  |
| O=Nc1ccc(Nc2ccccc2)cc1 |  | 30.3 µM (active) |
| CC(C)c1cccc(O)c1 | inactive |  |
| NC(=O)c1ccccc1Cl |  | 63.3 µM (active) |
| COC(=O)c1ccc(C)cc1 | inactive |  |
| CNC[C@H](O)c1cccc(O)c1 | inactive |  |
| CCOC(=S)SSC(=S)OCC | inactive |  |
| COC(=O)Cc1cccc2ccccc12 | inactive |  |
